Experimental findings from PubChem BioAssay (NCI) are described below.

This is part of a sample that, as a whole, favours compounds with a hit. Of some 79,000 tested, about 15% had one in any assay. A number with no mark means an inactive call. Activity calls are given as the source filed them. No stated cut-off is given here; in the data, active means growth inhibition above about 70%; inactive means the rest.

Assay [1] can be described thus: NCI Yeast Anticancer Drug Screen. Data for the rad50 strain (AID 155).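 Further: 0% = growth of vehicle-only cultures of the same strain.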 Particulars: S. cerevisiae rad50 strain growth inhibition; at 50.0 µM; stronger effect = higher value. A digest of the protocol: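 Growth of the mutant yeast was measured after compound exposure and referenced to vehicle-treated cultures.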
Assay [2] can be described thus: NCI Yeast Anticancer Drug Screen. Data for the mec2-1 strain (AID 157). Particulars: S. cerevisiae mec2-1 strain, at 50.0 µM, stronger effect = higher value. The method, boiled down: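 Vehicle-treated cultures served as reference for growth inhibition of compound-exposed mec2-1 yeast.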
The nature of assay [3]: NCI Yeast Anticancer Drug Screen. Data for the sgs1 mgt1 strain (AID 161).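 Further: 0% = growth of cultures given vehicle only.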 Particulars: S. cerevisiae sgs1 mgt1 strain, at 50.0 µM, stronger effect = higher value. A digest of the protocol:
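Test agents were incubated with a DNA-repair-mutant yeast strain. Growth was then read and compared against vehicle-treated controls.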

Assay [4] in a line: NCI Yeast Anticancer Drug Screen. Data for the cln2 rad14 strain (AID 165).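 Further: 0% = growth equal to vehicle treated cultures.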 Particulars: S. cerevisiae cln2 rad14 strain, at 50.0 µM, stronger effect = higher value. The method, boiled down:
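Each compound was tested on cln2 rad14 yeast. Inhibition of growth was calculated against vehicle-exposed controls.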

A short description of assay [5]: NCI Yeast Anticancer Drug Screen. Data for the bub3 strain (AID 167). The conditions noted are these: S. cerevisiae bub3 mutant strain, at 50.0 µM, stronger effect = higher value. A digest of the protocol:
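Whole-cell yeast assay. The mutant strain was incubated with compounds, and growth inhibition was determined by comparison with vehicle-treated cells.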

Assay [6] in a line: NCI Yeast Anticancer Drug Screen. Data for the mlh1 rad18 strain (AID 175). The conditions noted are these: S. cerevisiae mlh1 rad18 strain growth inhibition; at 50.0 µM; stronger effect = higher value. The method, boiled down: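 Vehicle-treated cultures served as the reference for growth inhibition in a yeast strain carrying DNA damage repair alterations exposed to each compound.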

Take `CN1CCS(=O)(=O)CC1`: the growth inhibition was 5.4% in assay [1]; -40% in assay [2]; -17.6% in assay [3]; -2.55% in assay [4]; 1.75% in assay [5]; 5.05% in assay [6].

Turning to `N#CCCN(CCC#N)c1ccc(/C=C2\N=C(c3cc([N+](=O)[O-])ccc3Cl)OC2=O)cc1`, the growth inhibition in assay [1] was -8.15%; in assay [2] it was 13.9%; in assay [3], -16.4%; in assay [4] it was 25%; in assay [5], 4.85%; in assay [6] it was -7.15%.

`O=P(CCCCCCCCCCP(=O)(c1ccccc1)c1ccccc1)(c1ccccc1)c1ccccc1`: the growth inhibition in assay [1] was -11%; in assay [2], 2.6%; in assay [3], 23.5%; in assay [4] it was 9.55%; in assay [5] it was 2.3%; in assay [6], 29.5%.

For `Cc1cc2nc3[nH]c(=O)c4c(n3c2cc1C)CCC4`, the growth inhibition in assay [1] was 0%; in assay [2] it was -6.8%; in assay [3] it was 0.2%; in assay [4] it was -8.95%; in assay [5], 8.45%; in assay [6] it was -15.2%.

As to `COC1=CC(O)(CC(N)=O)c2ccccc2C1=O` (stereo unspecified), the growth inhibition is -5.3% in assay [1]; -8.65% in assay [2]; 10.6% in assay [3]; -11.4% in assay [4]; -23.9% in assay [5]; 4.85% in assay [6].

Turning to `Cc1nc(N)c(-c2ccccc2)s1`, the growth inhibition in assay [1] is 18.1%; in assay [2], -15.9%; in assay [3] it was 7.2%; in assay [4], -11.2%; in assay [5], -7.85%; in assay [6] it was 11.9%.

In the case of `Cc1cccc(OCCCCCl)c1`, the growth inhibition was -18% in assay [1]; -9.7% in assay [2]; -8.25% in assay [3]; 10.4% in assay [4]; -20.6% in assay [5]; -9.3% in assay [6].

Regarding `COc1ccc(N=Cc2ccc(C=Nc3ccc(OC)cc3OC)cc2)c(OC)c1`, the growth inhibition was 10.6% in assay [1]; -21.6% in assay [2]; 5.15% in assay [3]; 7.7% in assay [4]; -5.45% in assay [5]; -1.9% in assay [6].

As for `Cn1c2ccccc2c(=S)c2cc(NC(=O)CCCCC(=O)Nc3ccc4c(c3)c(=S)c3ccccc3n4C)ccc21`, the growth inhibition in assay [1] was 32.2%; in assay [2] it was 22.9%; in assay [3] it was 22.4%; in assay [4], 23.5%; in assay [5], -4.1%; in assay [6], 23.9%.

`O=S1(=O)c2ccccc2NC(c2ccc3ccccc3c2)CC1c1ccccc1F` (stereo unspecified): the growth inhibition in assay [1] is -25.3%; in assay [2] it was -28.1%; in assay [3], -47%; in assay [4] it was 4.95%; in assay [5] it was -18.4%; in assay [6], -14.2%.

For `O=P(O)(O)c1ccccc1Br`, the growth inhibition in assay [1] was -13.1%; in assay [2], -17.2%; in assay [3], 4.85%; in assay [4], -15.8%; in assay [5], 2.3%; in assay [6] it was 3.2%.

For `CCCCCCC(=O)OC[n+]1ccc2c(C)c3[nH]c4ccc(OC)cc4c3c(C)c2c1`, the growth inhibition is 87% (active) in assay [1]; 91.2% (active) in assay [2]; 89.8% (active) in assay [3]; 88.7% (active) in assay [4]; 86% (active) in assay [5]; 91.1% (active) in assay [6].

Regarding `CCCCOC(=O)CC(C(=O)OCCCC)N1CCNCC1` (stereo unspecified), the growth inhibition in assay [1] was -0.05%; in assay [2] it was -9.95%; in assay [3], -4.15%; in assay [4] it was -50.6%; in assay [5], -1.2%; in assay [6], -3.1%.

In the case of `CC1CC=C2C=C(Cl)C=CC2(C)C1C` (stereo unspecified), the growth inhibition in assay [1] is 1.8%; in assay [2], 3.55%; in assay [3], -2.85%; in assay [4], -9.2%; in assay [5], 9%; in assay [6], -1.85%.

With `CCCC(=O)Nc1ccccc1`, the growth inhibition in assay [1] is 18.1%; in assay [2], -15.8%; in assay [3], 8.75%; in assay [4] it was 7%; in assay [5], -4.75%; in assay [6] it was 19.6%.

In the case of `COC=C(C(=O)OC)C(=O)OC`, the growth inhibition in assay [1] is -1.65%; in assay [2], 3.9%; in assay [3], 0.5%; in assay [4], 0.2%; in assay [5], -10.5%; in assay [6] it was 3.85%.

For `Cc1cccc(N2CCN(c3ccc4nonc4c3[N+](=O)[O-])CC2)c1`, the growth inhibition is -5.05% in assay [1]; -4.4% in assay [2]; -9.9% in assay [3]; -13% in assay [4]; -13.9% in assay [5]; -15.3% in assay [6].

`CN(C)CC1CCCCCCCCCC(CN(C)C)C1=O` (stereo unspecified): the growth inhibition is -26.4% in assay [1]; 19.9% in assay [2]; -11.3% in assay [3]; -1.6% in assay [4]; -21.4% in assay [5]; 66.7% in assay [6].

On to `Cc1nn(C(=O)c2cccnc2)c(-c2ccccc2)c1N=Nc1ccc(S(=O)(=O)Nc2ncccn2)cc1`, for which the growth inhibition in assay [1] was 23.7%; in assay [2] it was 18.4%; in assay [3], 31.4%; in assay [4], 33%; in assay [5], 0.7%; in assay [6] it was 42.5%.

Turning to `COC(=O)CC(c1ccc2c(c1)OCO2)N1CCOCC1` (stereo unspecified), the growth inhibition in assay [1] is -6.3%; in assay [2], 31.3%; in assay [3], 19.5%; in assay [4], -6.1%; in assay [5], 21.2%; in assay [6] it was 42.9%.

Take `NC(=O)c1n[nH]n(-c2ccccc2)c1=O`: the growth inhibition is -13.2% in assay [1]; -5.35% in assay [2]; -7.75% in assay [3]; 0.15% in assay [4]; -19.9% in assay [5]; 3.85% in assay [6].
